The text below walks through data of PubChem BioAssay.

Assay [1] in a line: Her2 expression decrease, cell viability multiplex – SKBR3 breast tumor cells, AlphaScreen, ATP viability, primary screen (AID 461;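 active = Her2 level under about 52% in both replicate screens, with viability over 70% of control, limit read from the data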;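 for Her2 level: lower value means less Her2 protein in the cells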;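 for viability: percent of carrier control wells set as 100% viability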). Particulars: SKBR3 Her2 protein level, 18-24 h, measured here: SKBR3 viability, ATP luminescence, at 10 µM.
Assay [2] deals with Receptor tyrosine-protein kinase erbB-2 (Homo sapiens) (UniProt P04626). Described as above. Particulars: 18-24 h, at 10 µM, stronger effect = lower value.
Assay [3] is described as follows: reduced viability of SK-BR-3 breast cancer cells – cell-based, 24 h, human, pilot screen (AID 572).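 Note: compound exposure lasted between 18 and 24 h rather than exactly 24 h; 100% = carrier-treated control wells.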 Particulars: SK-BR-3 viability, CellTiter-Glo luminescence, at 10 µM, stronger effect = lower value.
The nature of assay [4]: HUVEC growth inhibition – cell-based, human, primary screen (AID 575;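 active = viability at or below 30% in both replicate assays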;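 note: 100% = median of untreated cell wells with 0.1% DMSO on each plate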). Particulars: HUVEC proliferation, CellTiter-Glo luminescence, 72 h; at 10 µM; stronger effect = lower value.
The nature of assay [5]: H69AR cell proliferation blockers – human, duplicate replicates, primary screen (AID 580;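 active = viability at or under a set limit in both replicates, limit being median viability minus 3 SD, cut at about 48% in these data, passing the limit was not always enough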;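 note: 100% = mean luminescence of untreated wells and 0% = no signal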). Particulars: H69AR lung tumor cells viability, ATP luminescence, 72 h; at 10 µM; stronger effect = lower value.
The nature of assay [6]: MRP1 drug-resistance reversers in H69AR cells – cell-based, doxorubicin co-treatment, pilot screen (AID 601;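 active = viability loss from added drug above about 55%, and viability with drug at most 40%, in both replicates, limit read from the data, passing the limit was not always enough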). Particulars: CellTiter-Glo, 72 h, at 10 µM; for differential viability (reversal): stronger effect = higher value. (In general: ATP-based viability assays read luminescence as a measure of living cells.)
The nature of assay [7]: yeast transport mutant growth inhibition pilot in 384-well plates, post-Golgi transport modulator project (AID 636; in the data active = inhibition above about 31%). Particulars: absorbance 615 nm, about 18 h, stronger effect = higher value.
Assay [8] is described as follows: growth suppression of yeast trafficking mutant, preliminary HTS, modulators of trafficking downstream of Golgi apparatus project, 1536-format plate, OD 615 nm (AID 637; in the data active = inhibition above about 30%). Particulars: yeast transport mutant growth, absorbance 615 nm, 18 h; stronger effect = higher value.
Assay [9] can be described thus: S. cerevisiae growth inhibition in permissive medium (OD615), pilot counter-assay for S. cerevisiae lifespan shortening project, permissive growth control (AID 705;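 active = growth inhibition above 25% in both replicates, a cutoff set 3 SD above the mean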). Particulars: OD615, 24 h, at 10 µM, stronger effect = higher value.
A short description of assay [10]: S. cerevisiae growth inhibition in restrictive medium, OD615, pilot screen, restrictive growth control, yeast lifespan reduction project (AID 706;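 active = growth inhibition above a set limit, 3 SD over mean compound inhibition, in both replicates, cut at about 43% in these data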;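 note: modified DeaD lifespan yeast strain shifted to restrictive glucose medium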). Particulars: OD615, 48 h, at 10 µM, stronger effect = higher value.
Assay [11] is described as follows: doxorubicin toxicity protection in MRP-1 cells – H69AR cells, CellTiter-Glo, duplicate, MRP-1 activator project, pilot screen (AID 807;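 active = viability increase at or above a cutoff of the median across tested compounds plus 3 SD, cut at about 8.5% in these data, passing the limit was not always enough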;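 note: compound pretreatment 18-22 h then 72 h combined with doxorubicin; 0% = doxorubicin alone and 100% = vehicle without doxorubicin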). Particulars: H69AR viability with doxorubicin, CellTiter-Glo luminescence; at 10 µM; stronger effect = higher value.
Assay [12] in a line: viability of HCT116 without oncogenic beta-catenin – human colon tumor cells, pilot screen (AID 823;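 active = cell viability at or below a set limit in both duplicate runs, the limit being the all-compound median minus 4 SD, cut at about 23% in these data, passing the limit was not always enough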;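 note: 0% = wells killed by 20 µM Hyamine and 100% = untreated DMSO cell wells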). Particulars: HCT116 beta-catenin knockout viability, CellTiter-Glo, 60 h; at 10 µM; stronger effect = lower value.
The nature of assay [13]: viability of PTEN-null HCT116 cells – cell-based, HCT116 clonal line, CellTiter-Glo, pilot screen (AID 824;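 active = viability at or below 27.92% in each of two runs, the all-compound median minus 4 SD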;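 note: 0% = 20 µM Hyamine control and 100% = vehicle cell control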). Particulars: HCT116 PTEN-deleted viability, 60 h, at 10 µM, stronger effect = lower value.
The nature of assay [14]: RAM pathway blockade in budding yeast – dse1pr::URA3 reporter, 5-FOA selection, pilot screen (AID 869;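 active = inhibition over a set limit, the all-compound mean plus 3 SD, in both replicate runs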;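 note: 0% = DMSO wells with no growth and 100% = 10 µM 1-NA-PP1 with full growth; RAM network block rescues cells from 5-FOA so hits raise OD615 growth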). Particulars: S. cerevisiae dse1pr::URA3 5-FOA growth, OD615, 2 d; at 10 µM; stronger effect = higher value; strain carries analog-sensitive mutant Cbk1 kinase.
A short description of assay [15]: RAM signaling pathway blockade in yeast – S. cerevisiae, Pdr1DBD-CYC8 efflux-inhibited sensitized strain, primary screen (AID 1298;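 active = RAM network inhibition above 8.4% in each of two replicates, 3 SD over the compound average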;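 note: 0% = DMSO untreated cells without growth and 100% = 10 µM 1-NA-PP1 full growth; higher means more yeast growth rescued from 5-FOA killing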). Particulars: S. cerevisiae cbk1-as DSE1-URA3 strain, 5-FOA growth OD615, 2 d; at 50 µM; stronger effect = higher value.
[16] abbreviates: H69AR cells + 2 uM doxorubicin, measured here: viability with 2 uM doxorubicin, stronger effect = lower value.
[17] abbreviates: H69AR cells, compound alone cytotoxicity.

Records with an inconclusive call do not appear. The source made the active and inactive calls.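 Rule for the calls, unless noted: active = viability at or below 10% of carrier control in both of two separate runs; inconclusive = viability at or below 10% in only one of the two runs; inactive = the rest.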

Chain of Receptor tyrosine-protein kinase erbB-2 (Homo sapiens) (P04626 whole entry, looked up): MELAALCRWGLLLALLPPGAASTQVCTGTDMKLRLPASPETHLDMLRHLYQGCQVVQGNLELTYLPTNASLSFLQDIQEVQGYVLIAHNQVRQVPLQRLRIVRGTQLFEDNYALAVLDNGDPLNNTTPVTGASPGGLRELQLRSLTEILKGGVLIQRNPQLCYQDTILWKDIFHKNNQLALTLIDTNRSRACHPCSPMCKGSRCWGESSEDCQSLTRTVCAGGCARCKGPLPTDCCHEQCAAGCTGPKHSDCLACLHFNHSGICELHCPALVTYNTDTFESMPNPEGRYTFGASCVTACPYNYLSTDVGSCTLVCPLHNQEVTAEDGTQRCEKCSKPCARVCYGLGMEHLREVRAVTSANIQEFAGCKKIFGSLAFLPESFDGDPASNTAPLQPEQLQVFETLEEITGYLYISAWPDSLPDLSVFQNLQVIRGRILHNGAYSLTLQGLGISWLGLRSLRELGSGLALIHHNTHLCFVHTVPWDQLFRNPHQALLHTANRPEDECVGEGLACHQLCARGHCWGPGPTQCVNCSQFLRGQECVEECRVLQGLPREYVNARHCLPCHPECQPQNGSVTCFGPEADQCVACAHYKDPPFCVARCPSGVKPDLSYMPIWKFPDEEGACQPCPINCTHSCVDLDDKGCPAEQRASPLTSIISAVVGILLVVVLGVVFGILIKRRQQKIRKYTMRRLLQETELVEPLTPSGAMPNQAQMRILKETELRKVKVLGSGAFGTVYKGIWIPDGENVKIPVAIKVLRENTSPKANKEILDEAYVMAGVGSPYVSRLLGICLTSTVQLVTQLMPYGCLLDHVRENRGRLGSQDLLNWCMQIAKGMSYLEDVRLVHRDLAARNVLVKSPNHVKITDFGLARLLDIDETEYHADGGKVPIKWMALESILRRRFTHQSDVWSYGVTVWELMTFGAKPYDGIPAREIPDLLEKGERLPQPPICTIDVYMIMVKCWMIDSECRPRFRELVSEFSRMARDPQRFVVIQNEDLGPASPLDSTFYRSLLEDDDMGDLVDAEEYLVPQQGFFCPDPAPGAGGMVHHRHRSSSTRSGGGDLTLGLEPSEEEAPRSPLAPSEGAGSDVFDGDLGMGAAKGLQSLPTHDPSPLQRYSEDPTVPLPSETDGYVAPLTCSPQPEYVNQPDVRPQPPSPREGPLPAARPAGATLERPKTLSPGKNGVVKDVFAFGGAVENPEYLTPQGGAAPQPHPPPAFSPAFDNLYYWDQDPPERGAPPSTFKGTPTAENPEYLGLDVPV

On to `CCc1ccccc1N1CC23C=CC(O2)C(C(=O)O)C3C1=O` (stereo not given), for which the viability in assay [1] is 102%; in [3], 102% (inactive); in assay [4], 101% (inactive); in [5] it was 86.7% (inactive); in [6] (setting [16]), 89.3%; in [6] (setting [17]), 86.7%. Also, the viability in [12] is 96% (inactive); in assay [13] it was 102% (inactive). Also, in assay [2], the Her2 level is 93.5% (inactive). Further, the differential viability (reversal) in assay [6] (H69AR cells + 2 uM doxorubicin) was -2.65% (inactive). Moreover, the results for the inhibition in assay [7], in assay [8] and in [14] were -7.2% (inactive), 0.83% (inactive) and 0.365% (inactive), respectively. The growth inhibition is 1.68% (inactive) in assay [9] and -5.72% (inactive) in assay [10]. For the same molecule, the viability increase in assay [11] is 1.1% (inactive). The RAM network inhibition in assay [15] was 1.2% (inactive).

Regarding `COc1ccc(S(=O)(=O)Cc2ccc(C(=O)N3CCN(c4ccccc4)CC3)o2)cc1`, the viability was 72.5% in assay [1]; 72.5% (inactive) in [3]; 104% (inactive) in assay [4]; 84.4% (inactive) in assay [5]; 86.1% in [6] (setting [16]); 84.4% in assay [6] (setting [17]). Also, the viability is 88.8% (inactive) in assay [12] and 89.3% (inactive) in assay [13]. Besides, the Her2 level in assay [2] was 115% (inactive). For the same molecule, in assay [6] (H69AR cells + 2 uM doxorubicin), the differential viability (reversal) is -1.7% (inactive). Further, the inhibition in assay [7] is -2.8% (inactive); in [8], -7.5% (inactive); in assay [14], 0.76% (inactive). Also, the growth inhibition in assay [9] is -11.7% (inactive); in assay [10], -18.9% (inactive). Besides, the viability increase in [11] was -2.99% (inactive). In addition, in assay [15], the RAM network inhibition was 8.54% (inactive).

In the case of `Cn1cc(Cl)c(C(=O)N(Cc2ccccc2)c2ccccn2)n1`, the viability was 98% in assay [1]; 98% (inactive) in assay [3]; 101% (inactive) in assay [4]; 92.2% (inactive) in assay [5]; 93.2% in assay [6] (setting [16]); 92.2% in assay [6] (setting [17]). The viability was 93.3% (inactive) in assay [12] and 94.7% (inactive) in assay [13]. Besides, the Her2 level in assay [2] was 116% (inactive). In addition, the differential viability (reversal) in assay [6] (H69AR cells + 2 uM doxorubicin) was -1.01% (inactive). Moreover, the results for the inhibition in assay [7], in assay [8] and in assay [14] were 1.33% (inactive), 2.33% (inactive) and 1.62% (inactive), respectively. In addition, the growth inhibition in assay [9] was -8.19% (inactive); in assay [10], -1.84% (inactive). In addition, in assay [11], the viability increase was -0.96% (inactive). The RAM network inhibition in [15] is 7.22% (inactive).

Turning to `CCOC(=O)N1CCC(NC(=O)c2ccc3c(c2)N(CC)CCS3)CC1`, the viability in assay [1] is 94.5%; in [3], 94.5% (inactive); in assay [4] it was 100% (inactive); in assay [5] it was 74.2% (inactive); in assay [6] (setting [16]) it was 79.6%; in [6] (setting [17]) it was 74.2%. In addition, the viability is 98.2% (inactive) in assay [12] and 97% (inactive) in assay [13]. Further, the Her2 level in assay [2] was 91.5% (inactive). In addition, in assay [6] (H69AR cells + 2 uM doxorubicin), the differential viability (reversal) was -5.34% (inactive). In addition, the inhibition in assay [7] is -6.93% (inactive); in [8], -0.33% (inactive); in assay [14], 3.51% (inactive). Besides, the growth inhibition was -10.9% (inactive) in assay [9] and -0.105% (inactive) in [10]. Moreover, in [11], the viability increase was -3.08% (inactive). In addition, in assay [15], the RAM network inhibition was 2.26% (inactive).

With `CCCSc1nnc(N2C(=O)CC(c3ccsc3)C3=C2CCCC3=O)s1` (stereo not given), the viability was 92.5% in [1]; 92.5% (inactive) in assay [3]; 93.8% (inactive) in [4]; 92.7% (inactive) in assay [5]; 91.9% in [6] (setting [16]); 92.7% in [6] (setting [17]). For the same molecule, the viability in assay [12] is 99.4% (inactive); in [13], 89.6% (inactive). The Her2 level in assay [2] was 100% (inactive). Moreover, the differential viability (reversal) in [6] (H69AR cells + 2 uM doxorubicin) was 0.73% (inactive). For the same molecule, the inhibition in [7] was -5.87% (inactive); in assay [8], -4.5% (inactive); in assay [14] it was 0.25% (inactive). Further, the growth inhibition was -3.18% (inactive) in [9] and -7.41% (inactive) in assay [10]. Also, the viability increase in [11] was -0.83% (inactive). For the same molecule, the RAM network inhibition in [15] is 7.67% (inactive).

Broadly, the viability is a read-out of living cells in per cent, often relative to untreated cells. As usually defined, the inhibition is the drop in the measured response relative to a control, in per cent.
